# High-throughput results (PubChem)
# BioA inh-1 – blocks M. tuberculosis BioA enzyme activity; hit rate 0.096% among 360,000; purified M. tuberculosis BioA enzyme, plate reader; inhibition, % at 9.99 µM; in the data active means inhibition above about 40%; inconclusive means no clear call, values can overlap the other calls
# TcdB inh – TcdB glycohydrolase inhibition. P18177. inhibition, % at 9.99 µM. TcdB glycohydrolase enzymatic assay, plate reader. hit rate 0.24% among 350,000; in the data active means inhibition above about 10%
# FadD28 FP inh – blocks FadD28 binding to the bisubstrate probe. AID 588549. inhibition, % at 12.5 µM. hit rate 0.22% among 360,000. fluorescence polarization; in the data active means inhibition above about 8.5%, passing the limit was not always enough; inconclusive means no clear call, values can overlap the other calls
# DUSP3 inh – blocks human VHR1 dual specificity phosphatase | hit rate 0.52% among 290,000 | inhibition, % at 13.3 µM | recombinant VHR phosphatase, pNPP absorbance | AID 1654; in the data active means inhibition above about 50%
# Y pestis TopoI – blocks Yersinia pestis topoisomerase I activity; Y. pestis Topo-I cleavage product accumulation, plate reader; activity, % at 10 µM; hit rate 0.064% among 360,000; in the data active means activity above about 50%, passing the limit was not always enough; inconclusive means no clear call, values can overlap the other calls
# MazEF act – activators of E. coli MazEF toxin-antitoxin RNase. P0AE70. FAM/BHQ RNA-DNA oligo cleavage fluorescence, 5 h. activation, % at 20 µM. hit rate 0.32% among 350,000. AID 504720; in the data active means activation above about 50%
# Target sequence (P0AE70 whole entry, looked up): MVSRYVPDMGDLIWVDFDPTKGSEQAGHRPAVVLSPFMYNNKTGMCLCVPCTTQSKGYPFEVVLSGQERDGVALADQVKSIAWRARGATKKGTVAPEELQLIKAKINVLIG
# BioA inh-2 – Mtb BioA enzyme inhibition | max activity, % | 310 tested, under 10 active | purified BioA enzyme, plate reader, dose response | shares compounds with BioA inh-1;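 further: top concentration of the dilution series was 10 µM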
# Target sequence (P9WQ81 whole entry, looked up): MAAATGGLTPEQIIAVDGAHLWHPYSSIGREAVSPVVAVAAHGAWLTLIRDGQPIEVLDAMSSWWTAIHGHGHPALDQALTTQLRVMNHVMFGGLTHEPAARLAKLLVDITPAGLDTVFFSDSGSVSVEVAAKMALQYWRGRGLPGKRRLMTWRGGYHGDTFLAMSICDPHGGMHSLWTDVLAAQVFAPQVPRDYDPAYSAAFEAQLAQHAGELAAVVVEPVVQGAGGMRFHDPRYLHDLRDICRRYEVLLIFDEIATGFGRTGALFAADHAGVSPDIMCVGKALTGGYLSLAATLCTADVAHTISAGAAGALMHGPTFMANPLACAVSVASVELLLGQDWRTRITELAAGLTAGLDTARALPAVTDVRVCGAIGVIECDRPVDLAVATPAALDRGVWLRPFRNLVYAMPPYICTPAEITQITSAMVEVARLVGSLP
# HepG2 cytotox – HepG2 viability loss | HepG2 cytotoxicity, plate reader | shares compounds with BioA inh-1 | 310 tested, under 10 active | max activity, % | AID 651898
# NIH3T3 tox 5 – NIH3T3 viability loss. shares compounds with BioA inh-1. NIH3T3 cytotoxicity, plate reader. activity change, negative = cytotoxicity, % at 26 µM. 310 tested, under 10 active. AID 651900
# Hits are given with their value; i = inactive; ? = inconclusive; nt = no result given. Most compounds without a hit are left out; they make up all but 1% or so of the library. Unless noted, how the calls were made is not given here.
SMILES,BioA inh-1,TcdB inh,FadD28 FP inh,DUSP3 inh,Y pestis TopoI,MazEF act,BioA inh-2,HepG2 cytotox,NIH3T3 tox 5
O=C(CSc1nc2c(c(=O)n1-c1ccc(Cl)cc1)SCC2)N1CCOCC1,55.9,i,i,i,i,i,i,i,i
O=C(c1ccccc1F)N1CC[C@@H]2[C@H]1c1cc(Br)ccc1N[C@@H]2CO,49,i,nt,nt,nt,nt,i,i,i
Cc1noc(C)c1S(=O)(=O)Nc1ccc2c(c1)C(=O)N([C@H](C)CO)C[C@H](C)[C@@H](CN(C)CC1CCCCC1)OCCCC[C@H](C)O2,i,i,nt,nt,nt,nt,nt,nt,nt
O=c1[nH]nc(N=Nc2c(O)[nH]c3ccc(F)cc23)c(=O)[nH]1,i,i,i,nt,i,i,nt,nt,nt
O=C(Nc1ccc2nccnc2c1)c1cnccn1,48,nt,i,i,i,i,i,i,i
O=C(Nc1cc([N+](=O)[O-])ccc1N1CCOCC1)c1cccs1,i,i,i,i,i,i,nt,nt,nt
CN(C)C(=O)C[C@@H]1CC[C@@H](NC(=O)c2ccc(F)cc2)[C@H](CO)O1,i,i,nt,nt,nt,nt,nt,nt,nt
N#C[C@@H]1[C@H](c2ccccc2)[C@H](CO)N1C(=O)Nc1cccc(F)c1,i,i,nt,nt,nt,nt,nt,nt,nt
COc1ccccc1-c1cc(C(F)(F)F)nc(S(=O)(=O)CCCC(=O)O)n1,60.4,nt,i,i,i,i,i,i,i
Clc1nssc1=Nc1ccc(Br)cc1,nt,i,i,i,i,i,nt,nt,nt
CN(C)C(=O)C[C@@H]1C[C@@H]2c3cc(NC(=O)c4cccnc4)ccc3O[C@@H]2[C@@H](CO)O1,48,i,nt,nt,nt,nt,i,i,i
COc1ccc(/C=C(\C#N)C(=O)Nc2ccccn2)cc1,i,i,i,nt,i,i,nt,nt,nt
O=C(CC1CC1)N1[C@@H](CO)[C@@H]2c3ccccc3N(S(=O)(=O)c3ccc(F)cc3)C[C@@H]21,i,i,nt,nt,nt,nt,nt,nt,nt
CCNC(=O)C[C@@H]1CC[C@@H]2[C@@H](COc3ccc(NC(=O)Nc4ccccc4Cl)cc3C(=O)N2C)O1,i,i,nt,nt,nt,nt,nt,nt,nt
Cc1nc(-c2cccnc2)sc1C(=O)Nc1cccc(C(F)(F)F)c1,50.5,nt,i,i,i,i,i,?,i
N#C[C@H]1[C@@H](c2ccccc2)[C@@H](CO)N1C(=O)Nc1cccc(F)c1,77,i,nt,nt,nt,nt,i,i,i
COc1ccccc1S(=O)(=O)N1CC[C@@H]2[C@H](CO)Nc3ccc(-c4cccc(C#N)c4)cc3[C@@H]21,48.2,nt,nt,nt,nt,nt,i,i,i
COC(=O)c1sc(N)c(C(=O)OC)c1CSc1nnc(-c2ccccc2Cl)n1C,59,nt,i,i,i,i,i,i,i
Cc1nc2ccccc2n1CC(=O)OCC(=O)NCc1ccccc1,nt,i,i,i,i,i,nt,nt,nt
CNC(=O)C[C@H]1CC[C@@H]2[C@H](COC[C@@H](O)CN2C(=O)Nc2ccc3c(c2)OCO3)O1,50,i,nt,nt,nt,nt,i,i,i
Cc1nc2nc(SCC(=O)NCCCN3CCOCC3)nn2c(C)c1Cc1ccccc1,47,i,i,i,i,i,i,i,i
CN1c2ccc(-c3cccc(C#N)c3)cc2[C@H]2[C@H](CCN2C(=O)CC2CC2)[C@H]1CO,65,nt,nt,nt,nt,nt,i,i,i
CCS(=O)(=O)N1CCC2(CC1)CN(CC1CCOCC1)[C@H](CO)c1c2c2ccc(OC)cc2n1C,nt,i,nt,nt,nt,nt,nt,nt,nt
C[C@H](CO)N1C[C@H](C)[C@H](CN(C)Cc2ccc(Oc3ccccc3)cc2)OCc2ccccc2-c2c(n(C)c3ccccc23)C1=O,nt,i,nt,nt,nt,nt,nt,nt,nt
COc1cc2c3cc1Oc1cc(ccc1O)C[C@@H]1c4c(cc(OC)c(O)c4Oc4cccc(c4)C[C@@H]3N(C)CC2)CC[N+]1(C)C,51,i,i,nt,i,i,i,i,i
SMILES,BioA inh-1,TcdB inh,FadD28 FP inh,DUSP3 inh,Y pestis TopoI,MazEF act,BioA inh-2,HepG2 cytotox,NIH3T3 tox 5
COc1ccc(-c2csc(Nc3ccc(S(N)(=O)=O)cc3)n2)cc1,i,nt,i,i,i,i,nt,nt,nt
CC(=O)N1CC[C@@H]2[C@@H](CO)N(C)c3ccc(-c4ccccc4)cc3[C@@H]21,42,17,nt,nt,nt,nt,i,i,i
CCCCN1C(=O)c2ccc(C(=O)Nc3cccnc3)cc2C1=O,81.7,nt,i,i,i,i,i,i,i
CN1c2ccc(-c3cccc(F)c3)cc2[C@H]2[C@H](CCN2C(=O)c2ccc3c(c2)OCO3)[C@H]1CO,99,i,nt,nt,nt,nt,i,i,i
CCCN1CCN(C(=O)C2CCN(c3nnc(C)c4c(C)n(-c5ccc(C)cc5)nc34)CC2)CC1,41.3,i,i,i,i,i,i,i,i
CCCc1cc(=O)oc2c3c(cc(OCC(=O)NCCCn4ccnc4)c12)OC(C)(C)CC3,43.4,11.3,i,i,i,i,i,i,i
CC(C)N1C(=O)CC(Nc2cccc3cccc(N)c23)C1=O (stereo not given),nt,i,i,i,i,i,nt,nt,nt
C/C=C/c1ccc2c(c1)O[C@@H](CN(C)C(=O)Nc1ccc(OC)cc1)[C@@H](C)CN([C@@H](C)CO)S2(=O)=O,41,i,nt,nt,nt,nt,i,i,i
CCN(CC)CCCNC(=O)c1cn(CC)c2ccc(S(=O)(=O)N3CCc4ccccc4C3)cc2c1=O,nt,i,i,i,i,i,nt,nt,nt
O=C(Nc1ccc2c(c1)[C@H]1C[C@@H](CC(=O)N3CCc4ccccc4C3)O[C@@H](CO)[C@H]1O2)c1cccnc1,42,i,nt,nt,nt,nt,i,i,i
CC(=O)N1[C@@H]2c3ccc(-c4cccnc4)c(=O)n3C[C@@H]2[C@@H](CO)[C@@H]1C(=O)NCc1ccccc1Cl,85.4,i,nt,nt,nt,nt,i,i,i
O=C(c1cccnc1)N1CCc2ccccc21,i,nt,i,i,i,i,nt,nt,nt
Cn1nnc2cc(C(=O)Nc3ccccc3)ccc21,i,i,i,i,i,i,nt,nt,nt
CC(CNC(=O)CCCn1ncn2c(cc3occc32)c1=O)c1ccccc1 (stereo not given),67,i,i,i,i,i,i,i,i
O=C(C1CCCC1)N1CC(=O)N2[C@H](CO)[C@@H](c3ccc(Br)cc3)[C@@H]2C1,nt,i,nt,nt,nt,nt,nt,nt,nt
O=C(Nc1ccccn1)c1c(O)c2cccc3c2n(c1=O)CCC3,i,nt,i,i,i,i,nt,nt,nt
CC(C)n1c(N2CCN(C(=O)c3cccs3)CC2)nc2ccccc21,41.5,nt,i,i,i,i,i,i,i
COc1cc(C2C(C#N)=C(N)Oc3cc(O)ccc32)cc2c1OCO2 (stereo not given),i,nt,i,i,i,i,nt,nt,nt
COc1cc(C(=O)N2Cc3cc4ccccc4nc3C2C)cc(OC)c1OC (stereo not given),68.7,i,i,nt,i,i,i,i,i
Cc1ccc(-c2nnc(N3CCN(C(=O)CSc4ncn[nH]4)CC3)c3ccccc23)cc1,52,nt,i,i,i,i,i,i,i
O=C(N[C@@H]1CC[C@@H](CCn2cc(-c3cccnc3)nn2)O[C@@H]1CO)c1ccccc1F,i,i,nt,nt,nt,nt,nt,nt,nt
COc1ccc(Cn2ccc(=O)c(Cc3c(Cl)cccc3Cl)c2C)cc1,43.0,nt,i,i,i,i,i,?,?
Cc1cc(C)nc(NC(N)=NC(C)c2ccccc2)n1 (stereo not given),nt,i,nt,i,nt,i,nt,nt,nt
COc1nccnc1NS(=O)(=O)c1ccc(NC(=S)NC(=O)/C=C/c2ccccc2)cc1,nt,nt,i,i,i,i,nt,nt,nt
